In publication PMC7862700, “An all-to-all approach to the identification of sequence-specific readers for epigenetic DNA modifications on cytosine” one finds binding signal data, which are given here for one sequence.

Common to all, as to experiment: DAPPL (digital affinity profiling via proximity ligation, sequencing); 10 mM Tris-HCl pH 7.5, 50 mM NaCl, 1 mM DTT, 4% glycerol, room temperature, 30 min; GST-TFs on glutathione beads, 16-mer random dsDNA library, 0.1% formaldehyde crosslink after washing; high values mean tight binding
One experiment deals with T1, FLI1 (Homo sapiens, UniProt Q01543 1-452).
T1 sequence: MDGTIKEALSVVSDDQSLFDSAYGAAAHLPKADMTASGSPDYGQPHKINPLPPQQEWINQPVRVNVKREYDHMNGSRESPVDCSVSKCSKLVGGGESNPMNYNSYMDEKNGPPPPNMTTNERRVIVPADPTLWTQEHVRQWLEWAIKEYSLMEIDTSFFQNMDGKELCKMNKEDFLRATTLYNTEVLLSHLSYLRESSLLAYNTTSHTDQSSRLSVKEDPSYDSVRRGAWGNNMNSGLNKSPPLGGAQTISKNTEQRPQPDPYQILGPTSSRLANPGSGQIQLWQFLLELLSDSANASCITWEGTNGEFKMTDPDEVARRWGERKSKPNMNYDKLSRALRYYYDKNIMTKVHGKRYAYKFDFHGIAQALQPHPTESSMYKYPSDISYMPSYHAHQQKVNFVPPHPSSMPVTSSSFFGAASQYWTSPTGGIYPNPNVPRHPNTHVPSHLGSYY
Particulars: protein: recombinant; tags: N-terminal GST; dsDNA, one strand shown. Summed up:
(§1)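 Human transcription factors were made in yeast as GST fusions, captured on glutathione beads and barcoded with DNA. With a tag-only sample included, the pool was incubated with 200 nmole of a random double-stranded 16-mer DNA library in Tris/NaCl/DTT/glycerol buffer at room temperature for 30 min, then crosslinked with 0.1% formaldehyde after washing, ligated by proximity, amplified and sequenced. For binding signal, each hexamer's read frequency for a factor is divided by its frequency for the tag-only sample.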

A further experiment addresses T2, ELK1 (Homo sapiens, UniProt P19419 1-428).
T2 sequence: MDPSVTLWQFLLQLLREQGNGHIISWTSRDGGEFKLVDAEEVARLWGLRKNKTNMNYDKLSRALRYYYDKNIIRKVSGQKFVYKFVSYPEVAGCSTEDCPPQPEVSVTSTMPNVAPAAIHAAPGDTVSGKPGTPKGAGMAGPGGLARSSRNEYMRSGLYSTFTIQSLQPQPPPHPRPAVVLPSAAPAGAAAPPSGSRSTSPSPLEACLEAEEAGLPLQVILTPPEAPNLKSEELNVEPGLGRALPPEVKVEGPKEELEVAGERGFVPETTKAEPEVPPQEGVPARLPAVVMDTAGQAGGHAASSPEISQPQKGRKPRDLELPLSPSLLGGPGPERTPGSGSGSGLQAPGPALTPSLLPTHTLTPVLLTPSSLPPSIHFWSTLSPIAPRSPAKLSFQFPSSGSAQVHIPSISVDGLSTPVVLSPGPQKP
The following applies: protein: recombinant; tags: N-terminal GST; dsDNA, one strand shown. Summed up:
as §1

A further experiment concerns the target T3, GABPA (Homo sapiens, UniProt Q06546 1-454).
T3 sequence: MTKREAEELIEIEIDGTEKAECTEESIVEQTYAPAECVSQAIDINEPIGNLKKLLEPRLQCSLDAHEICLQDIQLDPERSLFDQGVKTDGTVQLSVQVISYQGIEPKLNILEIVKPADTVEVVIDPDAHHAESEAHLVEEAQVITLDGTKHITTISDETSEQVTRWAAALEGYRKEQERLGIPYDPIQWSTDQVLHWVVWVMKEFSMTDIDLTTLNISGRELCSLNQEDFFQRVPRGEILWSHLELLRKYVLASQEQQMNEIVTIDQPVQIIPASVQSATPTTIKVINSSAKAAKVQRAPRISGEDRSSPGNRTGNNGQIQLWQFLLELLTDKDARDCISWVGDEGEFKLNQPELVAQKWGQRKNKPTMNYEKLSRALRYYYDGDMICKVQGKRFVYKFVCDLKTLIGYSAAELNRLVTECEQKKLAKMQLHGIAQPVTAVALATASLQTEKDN
The following applies: protein: recombinant; tags: N-terminal GST; dsDNA, one strand shown. The method in brief: as §1

The next experiment deals with T4, ERG (Homo sapiens, UniProt P11308 1-479).
T4 sequence: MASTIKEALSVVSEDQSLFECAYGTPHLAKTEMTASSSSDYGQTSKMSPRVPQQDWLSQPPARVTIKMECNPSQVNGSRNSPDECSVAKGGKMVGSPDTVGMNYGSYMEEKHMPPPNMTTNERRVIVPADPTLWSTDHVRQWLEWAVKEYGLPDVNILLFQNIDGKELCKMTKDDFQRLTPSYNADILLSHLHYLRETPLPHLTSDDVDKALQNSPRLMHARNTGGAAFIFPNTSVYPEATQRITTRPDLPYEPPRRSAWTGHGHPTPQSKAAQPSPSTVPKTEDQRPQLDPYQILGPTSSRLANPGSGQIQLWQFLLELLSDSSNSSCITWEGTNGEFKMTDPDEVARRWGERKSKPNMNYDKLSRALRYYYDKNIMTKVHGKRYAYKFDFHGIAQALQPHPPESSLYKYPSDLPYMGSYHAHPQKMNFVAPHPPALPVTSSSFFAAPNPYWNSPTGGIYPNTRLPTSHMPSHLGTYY
The following applies: protein: recombinant; tags: N-terminal GST; dsDNA, one strand shown. Summed up: as §1

The next experiment addresses ELF1 (Homo sapiens, UniProt P32519 1-619). Particulars: protein: recombinant; tags: N-terminal GST; dsDNA, one strand shown. The method in brief: as §1
Another experiment deals with T5, EHF (Homo sapiens, UniProt Q9NZC4 1-300).
T5 sequence: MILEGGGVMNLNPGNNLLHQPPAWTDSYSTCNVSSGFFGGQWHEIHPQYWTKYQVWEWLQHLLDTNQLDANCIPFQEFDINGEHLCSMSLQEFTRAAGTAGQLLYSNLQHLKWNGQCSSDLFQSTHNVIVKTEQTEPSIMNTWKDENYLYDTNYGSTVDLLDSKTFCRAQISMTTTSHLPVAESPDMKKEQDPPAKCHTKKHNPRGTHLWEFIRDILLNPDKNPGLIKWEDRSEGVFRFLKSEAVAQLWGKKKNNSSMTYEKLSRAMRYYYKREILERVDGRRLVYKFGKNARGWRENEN
The following applies: protein: recombinant; tags: N-terminal GST; dsDNA, one strand shown. The method in brief:
as §1

A further experiment deals with SPI1 (Homo sapiens, UniProt P17947 1-270). Particulars: protein: recombinant; tags: N-terminal GST; dsDNA, one strand shown. Summed up: as §1
Another experiment concerns the target SPIB (Homo sapiens, UniProt Q01892 1-262). The following applies: protein: recombinant; tags: N-terminal GST; dsDNA, one strand shown. Summed up:
as §1

Another experiment addresses T6, ELK3 (Homo sapiens, UniProt P41970 1-407).
T6 sequence: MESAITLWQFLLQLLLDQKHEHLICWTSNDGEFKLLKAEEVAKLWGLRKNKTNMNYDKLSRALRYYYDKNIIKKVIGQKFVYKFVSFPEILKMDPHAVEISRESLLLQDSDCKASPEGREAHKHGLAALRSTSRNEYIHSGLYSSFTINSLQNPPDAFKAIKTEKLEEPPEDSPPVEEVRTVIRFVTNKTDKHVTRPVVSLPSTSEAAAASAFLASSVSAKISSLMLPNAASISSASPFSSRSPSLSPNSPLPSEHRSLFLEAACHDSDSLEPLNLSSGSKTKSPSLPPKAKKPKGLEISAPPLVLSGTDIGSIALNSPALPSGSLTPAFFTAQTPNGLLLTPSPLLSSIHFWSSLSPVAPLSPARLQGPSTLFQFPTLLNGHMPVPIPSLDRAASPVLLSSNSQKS
The following applies: protein: recombinant; tags: N-terminal GST; dsDNA, one strand shown. The method in brief: as §1

For the next experiment, the target named is T7, FEV (Homo sapiens, UniProt Q99581 1-238).
T7 sequence: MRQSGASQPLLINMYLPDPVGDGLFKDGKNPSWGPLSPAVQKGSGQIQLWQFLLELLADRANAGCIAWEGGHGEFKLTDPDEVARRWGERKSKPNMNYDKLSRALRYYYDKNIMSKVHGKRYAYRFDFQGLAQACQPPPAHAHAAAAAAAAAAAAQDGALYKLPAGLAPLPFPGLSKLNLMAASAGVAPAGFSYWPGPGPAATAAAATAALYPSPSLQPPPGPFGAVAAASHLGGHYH
The following applies: protein: recombinant; tags: N-terminal GST; dsDNA, one strand shown. Summed up:
as §1

Another experiment addresses ETV5 (Homo sapiens, UniProt P41161 1-510). The following applies: protein: recombinant; tags: N-terminal GST; dsDNA, one strand shown. The method in brief: as §1
For a further experiment, the target named is HSF1 (Homo sapiens, UniProt Q00613 1-529). The following applies: protein: recombinant; tags: N-terminal GST; chain copies: 3; dsDNA, one strand shown. The method in brief: as §1
The next experiment addresses T8, SPIC (Homo sapiens, UniProt Q8N5J4 1-248).
T8 sequence: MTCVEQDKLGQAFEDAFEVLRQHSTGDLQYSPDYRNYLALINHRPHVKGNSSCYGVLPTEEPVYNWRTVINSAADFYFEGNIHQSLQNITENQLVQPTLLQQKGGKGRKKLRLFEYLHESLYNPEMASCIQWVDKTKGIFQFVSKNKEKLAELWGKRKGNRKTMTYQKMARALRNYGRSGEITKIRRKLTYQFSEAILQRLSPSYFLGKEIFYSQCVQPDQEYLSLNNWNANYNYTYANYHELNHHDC
Particulars: protein: recombinant; tags: N-terminal GST; dsDNA, one strand shown. Summed up:
as §1

The next experiment deals with ELF4 (Homo sapiens, UniProt Q99607 1-663). Particulars: protein: recombinant; tags: N-terminal GST; dsDNA, one strand shown. Summed up:
as §1

A further experiment concerns the target T9, ELK4 (Homo sapiens, UniProt P28324-2 1-405).
T9 sequence: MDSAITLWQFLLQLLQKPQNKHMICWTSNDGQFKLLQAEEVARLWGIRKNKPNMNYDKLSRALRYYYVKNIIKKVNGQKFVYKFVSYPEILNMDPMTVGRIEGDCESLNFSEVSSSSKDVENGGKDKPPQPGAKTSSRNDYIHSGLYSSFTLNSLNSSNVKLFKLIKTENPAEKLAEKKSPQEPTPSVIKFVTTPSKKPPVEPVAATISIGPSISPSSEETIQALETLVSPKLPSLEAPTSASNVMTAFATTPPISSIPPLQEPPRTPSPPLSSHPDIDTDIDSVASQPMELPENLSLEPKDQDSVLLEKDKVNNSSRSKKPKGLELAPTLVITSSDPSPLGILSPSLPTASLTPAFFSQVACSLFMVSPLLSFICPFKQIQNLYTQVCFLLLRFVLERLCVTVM
Particulars: protein: recombinant; tags: N-terminal GST; dsDNA, one strand shown. Summed up:
as §1

For another experiment, the target named is T10, ETV2 (Homo sapiens, UniProt O00321 1-342).
T10 sequence: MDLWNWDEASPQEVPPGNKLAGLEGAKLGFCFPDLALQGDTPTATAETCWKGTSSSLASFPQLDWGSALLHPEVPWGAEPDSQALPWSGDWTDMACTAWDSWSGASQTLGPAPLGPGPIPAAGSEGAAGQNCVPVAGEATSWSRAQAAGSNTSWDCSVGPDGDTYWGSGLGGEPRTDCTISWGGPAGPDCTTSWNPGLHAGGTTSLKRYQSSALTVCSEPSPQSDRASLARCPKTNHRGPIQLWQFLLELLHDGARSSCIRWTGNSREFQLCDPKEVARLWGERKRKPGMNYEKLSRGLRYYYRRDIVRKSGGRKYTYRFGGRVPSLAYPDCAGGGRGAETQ
The following applies: protein: recombinant; tags: N-terminal GST; dsDNA, one strand shown. The method in brief:
as §1

The target in the next experiment is T11, ELF3 (Homo sapiens, UniProt P78545 1-371).
T11 sequence: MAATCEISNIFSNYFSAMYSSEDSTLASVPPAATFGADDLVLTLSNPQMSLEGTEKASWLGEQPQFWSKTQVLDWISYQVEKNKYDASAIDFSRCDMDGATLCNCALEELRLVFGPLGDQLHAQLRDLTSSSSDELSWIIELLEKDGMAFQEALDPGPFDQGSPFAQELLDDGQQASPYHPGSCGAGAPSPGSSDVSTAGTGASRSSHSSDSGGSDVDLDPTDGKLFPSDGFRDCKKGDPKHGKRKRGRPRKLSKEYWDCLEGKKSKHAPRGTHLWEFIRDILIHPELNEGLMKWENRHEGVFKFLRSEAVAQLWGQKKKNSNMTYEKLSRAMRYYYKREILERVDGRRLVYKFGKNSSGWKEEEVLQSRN
The following applies: protein: recombinant; tags: N-terminal GST; dsDNA, one strand shown. The method in brief: as §1

For the next experiment, the target named is CRX (Homo sapiens, UniProt O43186 1-299). The following applies: protein: recombinant; tags: N-terminal GST; dsDNA, one strand shown. Summed up:
as §1

The target of a further experiment is ETV1 (Homo sapiens, UniProt P50549 1-477). Particulars: protein: recombinant; tags: N-terminal GST; dsDNA, one strand shown. The method in brief:
as §1

Chain of ELF1 (P32519 whole entry): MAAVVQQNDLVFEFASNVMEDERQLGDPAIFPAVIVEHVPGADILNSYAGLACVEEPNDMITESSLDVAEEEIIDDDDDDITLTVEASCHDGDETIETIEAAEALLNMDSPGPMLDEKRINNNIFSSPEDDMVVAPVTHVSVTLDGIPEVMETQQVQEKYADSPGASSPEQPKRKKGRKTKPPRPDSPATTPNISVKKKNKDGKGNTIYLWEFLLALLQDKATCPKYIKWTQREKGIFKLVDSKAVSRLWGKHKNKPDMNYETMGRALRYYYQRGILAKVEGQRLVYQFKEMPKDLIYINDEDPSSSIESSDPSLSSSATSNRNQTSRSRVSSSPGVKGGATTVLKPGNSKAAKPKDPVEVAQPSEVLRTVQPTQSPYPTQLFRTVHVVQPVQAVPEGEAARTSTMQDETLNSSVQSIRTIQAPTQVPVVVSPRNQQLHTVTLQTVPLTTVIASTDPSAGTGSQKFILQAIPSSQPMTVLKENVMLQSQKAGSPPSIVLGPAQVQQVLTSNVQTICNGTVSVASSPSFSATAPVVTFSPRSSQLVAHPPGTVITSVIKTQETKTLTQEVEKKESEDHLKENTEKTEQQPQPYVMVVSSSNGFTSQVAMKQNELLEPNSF
Chain of CRX (O43186 whole entry): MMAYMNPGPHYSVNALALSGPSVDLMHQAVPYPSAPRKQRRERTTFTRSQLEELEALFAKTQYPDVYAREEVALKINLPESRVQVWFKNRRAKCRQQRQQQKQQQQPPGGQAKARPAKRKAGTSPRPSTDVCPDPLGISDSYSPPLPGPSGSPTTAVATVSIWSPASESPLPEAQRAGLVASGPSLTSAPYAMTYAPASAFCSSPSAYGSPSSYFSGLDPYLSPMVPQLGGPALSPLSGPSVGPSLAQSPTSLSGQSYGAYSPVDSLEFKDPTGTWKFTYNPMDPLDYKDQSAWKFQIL
Chain of ETV1 (P50549 whole entry): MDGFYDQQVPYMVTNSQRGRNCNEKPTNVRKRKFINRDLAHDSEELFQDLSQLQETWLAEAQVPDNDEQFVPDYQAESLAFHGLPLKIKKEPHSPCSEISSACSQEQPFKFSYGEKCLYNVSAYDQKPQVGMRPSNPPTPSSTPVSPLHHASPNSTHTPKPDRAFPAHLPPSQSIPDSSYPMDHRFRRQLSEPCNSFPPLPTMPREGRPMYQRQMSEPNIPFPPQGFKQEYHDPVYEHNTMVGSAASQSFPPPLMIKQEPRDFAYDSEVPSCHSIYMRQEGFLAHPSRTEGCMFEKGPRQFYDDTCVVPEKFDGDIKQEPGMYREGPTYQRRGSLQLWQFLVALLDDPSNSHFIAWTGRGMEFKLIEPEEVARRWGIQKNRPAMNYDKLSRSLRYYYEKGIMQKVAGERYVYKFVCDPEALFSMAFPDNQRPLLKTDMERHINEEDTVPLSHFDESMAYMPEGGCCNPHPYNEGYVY
Chain of HSF1 (Q00613 whole entry): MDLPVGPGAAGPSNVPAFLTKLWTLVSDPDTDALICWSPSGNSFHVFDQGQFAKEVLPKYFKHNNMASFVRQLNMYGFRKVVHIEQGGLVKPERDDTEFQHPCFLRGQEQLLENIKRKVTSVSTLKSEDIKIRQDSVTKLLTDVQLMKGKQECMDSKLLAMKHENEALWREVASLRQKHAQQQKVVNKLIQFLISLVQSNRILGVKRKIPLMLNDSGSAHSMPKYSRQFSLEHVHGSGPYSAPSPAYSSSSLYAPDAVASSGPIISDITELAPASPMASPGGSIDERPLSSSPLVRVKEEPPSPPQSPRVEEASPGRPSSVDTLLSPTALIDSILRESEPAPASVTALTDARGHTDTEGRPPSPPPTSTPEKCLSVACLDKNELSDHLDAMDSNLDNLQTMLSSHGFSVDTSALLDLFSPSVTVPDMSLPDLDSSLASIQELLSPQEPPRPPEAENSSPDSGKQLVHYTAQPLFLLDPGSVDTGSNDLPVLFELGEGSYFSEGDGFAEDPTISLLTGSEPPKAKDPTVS
Chain of SPIB (Q01892 whole entry): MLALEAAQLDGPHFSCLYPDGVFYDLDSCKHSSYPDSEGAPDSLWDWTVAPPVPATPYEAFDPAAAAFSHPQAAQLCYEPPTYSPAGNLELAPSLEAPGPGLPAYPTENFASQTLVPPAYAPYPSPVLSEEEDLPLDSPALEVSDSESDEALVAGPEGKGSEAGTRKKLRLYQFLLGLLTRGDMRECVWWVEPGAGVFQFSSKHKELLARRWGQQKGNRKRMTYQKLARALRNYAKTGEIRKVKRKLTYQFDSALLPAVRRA
Chain of ELF4 (Q99607 whole entry): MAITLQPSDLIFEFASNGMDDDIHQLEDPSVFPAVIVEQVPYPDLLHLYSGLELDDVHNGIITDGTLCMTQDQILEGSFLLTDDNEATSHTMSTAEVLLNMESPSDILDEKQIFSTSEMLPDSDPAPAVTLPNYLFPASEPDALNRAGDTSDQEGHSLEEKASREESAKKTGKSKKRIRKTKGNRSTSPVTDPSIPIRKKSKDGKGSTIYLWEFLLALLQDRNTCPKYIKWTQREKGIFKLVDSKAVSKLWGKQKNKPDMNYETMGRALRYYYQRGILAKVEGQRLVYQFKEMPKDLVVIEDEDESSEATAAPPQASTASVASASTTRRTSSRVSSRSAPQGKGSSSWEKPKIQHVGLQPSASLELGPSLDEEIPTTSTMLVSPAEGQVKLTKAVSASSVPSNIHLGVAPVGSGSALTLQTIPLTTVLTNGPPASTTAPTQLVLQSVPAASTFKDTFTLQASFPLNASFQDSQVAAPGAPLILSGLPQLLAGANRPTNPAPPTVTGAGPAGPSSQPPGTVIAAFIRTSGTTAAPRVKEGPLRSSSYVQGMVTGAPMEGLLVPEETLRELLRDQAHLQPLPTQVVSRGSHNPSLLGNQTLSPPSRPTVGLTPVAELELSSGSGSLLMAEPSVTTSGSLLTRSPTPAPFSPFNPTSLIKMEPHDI
Chain of ETV5 (P41161 whole entry): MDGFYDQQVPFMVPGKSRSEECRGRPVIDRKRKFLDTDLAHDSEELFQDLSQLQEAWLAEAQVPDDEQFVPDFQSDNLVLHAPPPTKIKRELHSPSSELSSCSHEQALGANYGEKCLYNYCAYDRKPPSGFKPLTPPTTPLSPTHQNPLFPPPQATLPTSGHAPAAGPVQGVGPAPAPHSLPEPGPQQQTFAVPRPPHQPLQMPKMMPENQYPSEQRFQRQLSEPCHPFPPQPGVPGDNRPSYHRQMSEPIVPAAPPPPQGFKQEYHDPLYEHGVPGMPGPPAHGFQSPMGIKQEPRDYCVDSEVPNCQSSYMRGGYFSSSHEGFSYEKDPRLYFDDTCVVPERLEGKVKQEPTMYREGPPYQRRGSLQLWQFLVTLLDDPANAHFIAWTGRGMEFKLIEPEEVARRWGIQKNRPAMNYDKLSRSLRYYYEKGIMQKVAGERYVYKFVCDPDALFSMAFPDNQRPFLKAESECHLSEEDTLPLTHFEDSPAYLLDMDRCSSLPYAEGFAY

For CTAACG, the binding signal with FLI1 was 1.22 fold enrichment (6-mer frequency, TF over GST control); with ELK1, 1.23 fold enrichment (6-mer frequency, TF over GST control); with GABPA, 1.09 fold enrichment (6-mer frequency, TF over GST control); in the experiment with ERG it was 1.21 fold enrichment (6-mer frequency, TF over GST control); with ELF1 it was 1.13 fold enrichment (6-mer frequency, TF over GST control); with EHF it was 1.13 fold enrichment (6-mer frequency, TF over GST control). Further, the binding signal with SPI1 was 1.26 fold enrichment (6-mer frequency, TF over GST control); with SPIB, 1.11 fold enrichment (6-mer frequency, TF over GST control); with ELK3, 1.19 fold enrichment (6-mer frequency, TF over GST control); with FEV, 1.19 fold enrichment (6-mer frequency, TF over GST control); with ETV5 it was 1.19 fold enrichment (6-mer frequency, TF over GST control); with HSF1, 1.09 fold enrichment (6-mer frequency, TF over GST control). In addition, the binding signal with SPIC was 1.04 fold enrichment (6-mer frequency, TF over GST control); with ELF4 it was 1.17 fold enrichment (6-mer frequency, TF over GST control); with ELK4, 1.19 fold enrichment (6-mer frequency, TF over GST control); in the experiment with ETV2, 1.01 fold enrichment (6-mer frequency, TF over GST control); in the experiment with ELF3, 1.18 fold enrichment (6-mer frequency, TF over GST control); with CRX, 1.1 fold enrichment (6-mer frequency, TF over GST control). For the same sequence, in the experiment with ETV1, the binding signal was 1.11 fold enrichment (6-mer frequency, TF over GST control).
